# Compound activity (PubChem BioAssay)
# Shown are actives, neighbours in structure and some others; about 12% of the full set was active somewhere.
# CHX counter: counter-screen hit for Shiga toxin inhibitors, cycloheximide; cell reporter, cycloheximide protein synthesis inhibition counterscreen; max response, %; 12% of 300,000 active; AID 2314; in the data active = max response mostly above about 13%, no sharp cut-off; inactive = mostly below about 14%; also: read at 38.3 µM for the half of the compounds with a filed dose; 0% is about no effect
# SARS PLpro yeast: blocks SARS-CoV papain-like protease in a yeast assay; S. cerevisiae expressing SARS-CoV PLpro, growth rescue; Potency, µM (doses to about 32.9 µM), for the others: top-dose activity, positive = growth rescue, hits mostly activators; 0.19% of 330,000 active; AID 485353; also: potency is read from the fitted curve at half-maximal effect; 0% is about no effect; nearly all actives have a fitted effect of over 55% in size
# NS1 function inh: inhibitors of influenza NS1 protein function | Potency, µM (highest dose often 46.1 µM), for inactives: at the highest dose activity, positive = more growth | 0.4% of 270,000 active | AID 2326; also: potency is read from the fitted curve at half-maximal effect; actives are rising curves; nearly all actives have a fitted effect of over 50% in size
#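 Growth recovery, yeast-based: influenza A NS1 expressed in S. cerevisiae causes slow growth, and suppressors are detected by OD600. The parent strain without NS1 is used as positive control.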
# Shiga inhibitor: blocks Shiga toxin action in Vero cells; Vero cells, Shiga toxin protein synthesis inhibition reporter; 9.2% of 290,000 active; inhibition, % at 38.7 µM; AID 2315; in the data active = inhibition mostly above about 28%, no sharp cut-off; inactive = mostly below about 43%; also: 0% is about no effect
# The depositor's hits bear a star; ? = inconclusive; nt = no result given; + = active, no number; [ ] = remark or other dose. Unless noted, calls follow the shape of the full dose curve.
SMILES,CHX counter,SARS PLpro yeast,NS1 function inh,Shiga inhibitor
Nc1ccc2oc(-c3ccccn3)nc2c1,33.9*,-28.6%,4.2%,71.3*
COc1ccc(-c2nnc(SCc3ccc(C(=O)O)cc3)o2)cc1OC,-2.3,2.1%,7.3%,nt
O=C(CSc1ccccc1)N1CCN(c2ccccc2)CC1,17.1,?,-7.6%,85.2*
Cc1[nH]c(C)c(S(=O)(=O)Nc2ccccc2)c1C(=O)N1CCCC1,-3.3,1.7%,-1.3%,3.1
CC(=O)N(Cc1ccco1)Cc1cc2cccc(C)c2n2nnnc12,-3.0,-1.2%,nt,-6.6
CC1=NN(C(=O)c2ccccc2)C(O)(c2ccc(Br)cc2)C1 (centres undefined),43.6*,-2.3%,-7.4%,67.7*
Cc1cc(C(=O)N2C(C)CCCC2C)no1 (centres undefined),-4.0,9.2%,7.9%,-1.2
Cc1c(C(=O)NNc2cc(=O)n(C)c(=O)n2C)cccc1[N+](=O)[O-],-2.4,0.7%,4.1%,6.3
COc1cccc(OCC(=O)Nc2c3c(nn2-c2ccc(F)cc2)CS(=O)(=O)C3)c1,1.3,?,4.8%,-2.6
CC(C)(C)C(=O)Nc1ccc(/C=C/C(=O)c2ccco2)cc1,25.1*,-1.5%,-16.4%,nt
CN(Cc1ccccc1)C(=O)c1nc2ccccn2c1CN1CCC(N2CCOCC2)CC1,-2.8,-2.1%,-0.7%,9.2
COC(=O)c1ccccc1SC1CC(=O)N(c2ccccc2)C1=O (centres undefined),28.5*,-13.7%,-19.0%,57.1*
COc1ccc(CCN(C)C(=O)CSc2nc3ncc(Cl)cc3[nH]2)cc1OC,-1.8,0.7%,1.3%,-3.0
COc1ccc(C(CC(=O)c2ccc(C)cc2)Nc2ccc([N+](=O)[O-])cc2)cc1 (centres undefined),28.4*,-3.3%,14.8%,18.8
CCOC(=O)C1=NN(C(=O)c2ccccc2)C(O)(c2ccc(C)cc2)C1 (centres undefined),44.8*,-18.7%,18.8%,89.5*
COC(=O)c1ccccc1NC(=O)CSc1nnc(-c2cccnc2)n1N,0.6,-1.2%,4.4%,1.9
COc1ccccc1CN(C)CC(=O)Nc1ccc(Cl)cc1C(F)(F)F,14.8*,-16.2%,-8.2%,13.0
CCOC(=O)C1(Cc2ccccc2Cl)CCN(C(=O)CCn2ccnc2C)CC1,42.0*,-1.3%,-5.5%,68.1*
CC1OC(Nc2ccc(N=Nc3ccccc3)cc2)C(O)C(O)C1O (centres undefined),36.7*,-3.0%,nt,118.3*
O=C(Nc1ccc(Nc2ccccc2)cc1)c1ccco1,49.1*,-15.1%,-23.7%,139.0*
CCc1nnc(NC(=O)C2CCCN2C(=O)Nc2ccc(Cl)cc2)s1 (centres undefined),-0.7,-0.9%,24.6%,13.3
Cc1ccc(/C(=N/Nc2ncnc3ccccc23)C(=O)O)cc1,79.6*,-15.7%,23.9%,93.3*
O=C(c1ccc2c3n(nc2c1)-c1ccccc1CO3)N1CCOCC1,30.9*,-15.9%,1.7%,58.3*
CC1CCC(NC(=O)c2ccc3nc[nH]c3c2)CC1 (centres undefined),40.7*,-5.8%,7.7%,47.0*
O=C(CSc1nnc(C2CC2)n1Cc1ccccc1)N1CCNC1=O,nt,-4.0%,nt,nt
SMILES,CHX counter,SARS PLpro yeast,NS1 function inh,Shiga inhibitor
Cc1ccc(NC(=S)NC2CCCC2)c(C)c1,11.1,10.0%,-24.7%,30.9
O=C(O)C(Cc1ccccc1)Cc1ccccc1,nt,nt,-5.9%,nt
O=C(Nc1cccc([N+](=O)[O-])c1)c1ccc2c(c1)OCCO2,40.6*,-38.8%,-16.6%,89.0*
COc1cc(CN2CCC(CCC(=O)NC3CC3)CC2)cc(Cl)c1OC,-3.6,1.1%,-5.7%,nt
CCSc1nnc(NC(=O)CCNC(=O)c2ccccc2Cl)s1,nt,3.0%,nt,nt
C=CCOc1ccc(CNCc2cccnc2)cc1OCC,1.8,3.6%,14.7%,-6.4
Cc1cc(Br)c(NC(=O)COC(=O)C2CCCCC2)c(Br)c1,nt,-8.4%,nt,nt
Cc1cc(C(=O)COC(=O)CNC(=O)c2ccccc2)c(C)n1CC1CCCO1 (centres undefined),26.4*,1.8%,-1.1%,134.5*
C=C1c2ccccc2NC(=S)N1Cc1ccc2c(c1)OCO2,41.2*,0.2%,nt,65.4*
CC(=O)Nc1cc(C)nn1-c1nc2ccccc2s1,33.1*,-0.9%,-0.9%,52.2*
Cc1cc(/C=C2/NC(=O)N(c3ccccc3)C2=O)c(C)n1-c1cccnc1,59.3*,4.0%,15.4%,90.6*
Clc1ccc(-c2noc(COc3ccccc3)n2)cc1,-1.8,4.0%,-4.7%,23.5
COc1ccc(S(=O)(=O)N2CCC(C(=O)Nc3ccc(S(=O)(=O)N4CCCC4)cc3)CC2)cc1OC,nt,-2.9%,nt,nt
S=c1[nH]c(-c2ccccc2)cn1/N=C/c1cccs1,32.2*,-0.6%,14.3%,44.7*
Cc1ccc(NC(=O)CN(C)S(=O)(=O)c2cccs2)c(Br)c1,35.9*,-0.2%,-18.4%,84.5*
CC(=NCC1CCCO1)c1c(O)n(-c2ccc(Cl)cc2)c(=O)[nH]c1=O (centres undefined),1.3,-2.1%,-3.6%,14.6
Cc1ccccc1NC(=O)c1cccnc1,-2.8,4.6%,9.8%,-1.0
CCN=C1NN=C(c2cc(C)n(Cc3ccco3)c2C)CS1,86.6*,2.8%,-7.5%,138.4*
Cc1nn2c(-c3ccncc3)ccnc2c1Br,-1.5,1.2%,nt,-10.4
O=C(NCC1CCCO1)c1ccc(COc2ccccc2Br)cc1 (centres undefined),15.0,0.4%,-13.5%,+
COC(=O)c1sccc1NC(=O)Nc1ccc(F)cc1F,9.7,-1.4%,-2.9%,-7.7
O=C(c1cc(Cl)c(=O)n(Cc2ccc(Cl)cc2)c1)N1CCOCC1,-1.6,3.9%,-12.2%,-4.7
C=CCOC(=O)/C(=C\C=C\c1ccccc1)NC(=O)c1ccccc1,17.9*,14.3%,-1.0%,22.4
O=C1C(Cl)=C(NCCCN2CCOCC2)C(=O)N1CCc1ccccc1,24.1*,0.3%,-1.7%,28.5
O=C(/C=C/c1ccc(Cl)c(Cl)c1)N1CCOCC1,24.0*,13.7%,-47.3%,104.3*
SMILES,CHX counter,SARS PLpro yeast,NS1 function inh,Shiga inhibitor
O=C(Nc1ccc(S(=O)(=O)N2CCOCC2)cc1)c1ccccc1F,-1.6,1.3%,-1.8%,-1.2
COc1cccc(N2CC(NC(=O)C(=O)c3c(C)[nH]c4ccccc34)CC2=O)c1 (centres undefined),nt,-0.3%,nt,nt
CC(CCc1ccccc1)NC(=O)CCNS(=O)(=O)c1ccccc1 (centres undefined),nt,1.7%,nt,nt
COCC1CCN(C(=O)CCc2nnc(C3(c4ccc(Cl)cc4)CCC3)o2)CC1,14.5*,2.5%,-7.5%,33.5
COC(=O)c1ccccc1NC(=O)c1cc2sccc2n1C,1.4,0.8%,-7.6%,6.3
Cc1ccc2c(c1)COc1c3ccc(C(=O)N4CCCCC4)cc3nn1-2,34.3*,-7.9%,-9.8%,64.5
N#CC1=C(N)Oc2n[nH]c(-c3cccs3)c2C1c1ccncc1 (centres undefined),7.8,0.9%,nt,18.0
Cc1ccc(-c2nc(Nc3ccc(N4CCOCC4)cc3)c3ccccc3n2)cc1,15.9,-4.4%,-23.0%,52.4*
COC(=O)c1ccc(NC(=O)c2ccc(C)cc2)o1,22.2*,-9.3%,-48.8%,48.5*
